Records with an inconclusive call do not appear. A number with no mark means an inactive call. The source made the active and inactive calls. Unless noted, calls come from the whole dose curve; as a rule, active = well fitted curve in the direction sought with a large enough effect in the repeat runs; inconclusive = weak or mixed curves; inactive = no such curve, though single readings can be large; an effect the other way counts as inactive or inconclusive.

Test [1] can be described thus: qHTS assay to identify small molecule antagonists of the thyroid receptor (TR) signaling pathway - cell viability counter screen (AID 743064). Note: nearly all actives have a fitted effect of over 50% in size. A digest of the protocol: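 Plate GH3.TRE-Luc cells; incubate 4 h at 37 °C; add compound, then T3 to 1 nM final; incubate 23.5 h; add CellTiter-Fluor; incubate 30 min at 37 °C, 5% CO2; read fluorescence.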
Test [2] can be described thus: qHTS assay to identify small molecule antagonists of the thyroid receptor (TR) signaling pathway (AID 743065). Note: series mostly up to about 70 µM; nearly all actives have a fitted effect of over 55% in size. A digest of the protocol:
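GH3.TRE-Luc rat pituitary cells (two TREs driving luciferase) were dosed with compound, then stimulated with 1 nM T3 (final) for 23.5 h at 37 C. ONE-Glo luminescence was the read-out, with CellTiter-Fluor fluorescence as the cytotoxicity counter-screen.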

Test [3] deals with thyroid hormone receptor (rat, GH3 cells). The test is described as follows: qHTS assay to identify small molecule agonists of the thyroid receptor (TR) signaling pathway (AID 743066; calls by dose curve).
The target in test [4] is Estrogen receptor (Homo sapiens) (UniProt P03372). The test is described as follows: qHTS assay to identify small molecule antagonists of the estrogen receptor alpha (ER-alpha) signaling pathway (AID 743069; active = well fitted curve in the direction sought with a large enough effect in the signal ratio in the repeat runs, not every such curve was filed as active; the % refers to the signal ratio). Summed up: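 Beta-lactamase FRET fluorescence is read after 2 hr at room temperature with LiveBLAzer B/G substrate. Before that, ER-alpha-bla HEK293 cells sit 4 hr after plating, then receive compound plus 17beta-estradiol and incubate 18 hr at 37C.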

Test [5] can be described thus: qHTS assay to identify small molecule antagonists of the estrogen receptor alpha (ER-alpha) signaling pathway - cell viability counter screen (AID 743074; calls by dose curve;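 note: HEK293 cells carrying ER-alpha-UAS-bla reporter stimulated with 17beta-estradiol; nearly all actives have a fitted effect of over 45% in size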).
In test [6] the target is Estrogen receptor (Homo sapiens) (UniProt P03372). Description: qHTS assay to identify small molecule agonists of the estrogen receptor alpha (ER-alpha) signaling pathway (AID 743075; calls by dose curve;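 note: HEK293 GripTite cells with ER-alpha and UAS-driven beta-lactamase reporter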).
For test [7] the target is unchanged. Description: qHTS assay to identify small molecule agonists of the estrogen receptor alpha (ER-alpha) signaling pathway using the BG1 cell line (AID 743079). Note: nearly all actives have a fitted effect of over 20% in size.
The nature of test [8]: qHTS assay to identify small molecule antagonists of the estrogen receptor alpha (ER-alpha) signaling pathway using the BG1 cell line (AID 743080; calls by dose curve;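 note: BG1 cells stimulated with 17beta-estradiol alongside compound; series mostly up to about 70 µM; nearly all actives have a fitted effect of over 25% in size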). Summed up: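 Seeding, 24 h rest, compound transfer from DMSO, 17beta-estradiol addition, 21.5 h incubation, CellTiter-Fluor (30 min, 37 C), then ONE-Glo (30 min, room temperature): this sequence was run on BG1-Luc-4E2 reporter cells.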

A short description of test [9]: qHTS assay to identify small molecule antagonists of the estrogen receptor alpha (ER-alpha) signaling pathway using the BG1 cell line - cell viability counter screen (AID 743081).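 Note: compound given together with 17beta-estradiol as the ER stimulus; series mostly up to about 70 µM; nearly all actives have a fitted effect of over 45% in size.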
For the next test, the target named is Aromatase (Homo sapiens) (UniProt P11511). The test is described as follows: qHTS assay to identify aromatase inhibitors (AID 743083). Note: series mostly up to about 70 µM; nearly all actives have a fitted effect of over 55% in size.
Test [10] is described as follows: qHTS assay to identify aromatase inhibitors - cell viability counter screen (AID 743084).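 Note: cells stimulated with testosterone during compound exposure; nearly all actives have a fitted effect of over 55% in size.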
Test [11] addresses Aryl hydrocarbon receptor (Homo sapiens) (UniProt P35869). The test is described as follows: qHTS assay to identify small molecule that activate the aryl hydrocarbon receptor (AhR) signaling pathway (AID 743085).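 For activation: HG2L7.5c1 human HepG2 liver cells with stably integrated DRE-driven firefly reporter; series mostly up to about 70 µM.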 Note: nearly all actives have a fitted effect of over 15% in size. Note: potency is the fitted concentration of half-maximal effect. A digest of the protocol: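 Steps: seed HepG2-AhR-luc cells; allow 5 h at 37C; pin-transfer test compound or vehicle; incubate 24 h at 37C; add viability dye (30 min, 37C) and read fluorescence; add luciferase substrate (30 min, RT) and read luminescence.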

Test [12] can be described thus: qHTS assay to identify small molecule that activate the aryl hydrocarbon receptor (AhR) signaling pathway - cell viability counter screen (AID 743086).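 Note: HepG2 liver cells carrying the AhR DRE luciferase reporter; series mostly up to about 70 µM; nearly all actives have a fitted effect of over 45% in size.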 A digest of the protocol: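 HepG2-AhR-luc (HG2L7.5c1) cells, 4000/well, treated 24 h at 37 C with compound; viability measured as CellTiter-Fluor fluorescence after 30 min in the same wells as the luciferase read.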

The target of test [13] is Peroxisome proliferator-activated receptor gamma (Homo sapiens) (UniProt P37231). The test is described as follows: qHTS assay to identify small molecule agonists of the peroxisome proliferator-activated receptor gamma (PPARg) signaling pathway (AID 743094; active = well fitted activation curve with a large enough effect in the signal ratio in the repeat runs, not every such curve was filed as active; the % refers to the signal ratio). Summed up:
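HEK293H PPARg-bla cells, 5 h settle at 37C/5% CO2; compound (DMSO) 17 h, 37C; B/G FRET substrate 1 h RT; fluorescence intensity read-out. qHTS format.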

Test [14] can be described thus: qHTS assay to identify small molecule antagonists of the peroxisome proliferator-activated receptor gamma (PPARg) signaling pathway - cell viability counter screen (AID 743194). Note: nearly all actives have a fitted effect of over 55% in size. A digest of the protocol:
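Cytotoxicity counter screen in PPARg-bla HEK293H cells, same wells as reporter assay. Compounds plus 50 nM rosiglitazone (final) for 17 h at 37 C, then viability read by CellTiter-Glo luminescence.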

A short description of test [15]: qHTS assay for small molecule agonists of the antioxidant response element (ARE) signaling pathway (AID 743202; active = well fitted activation curve with a large enough effect in the signal ratio in the repeat runs, not every such curve was filed as active; the % refers to the signal ratio). A digest of the protocol:
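HepG2 ARE-bla reporter line, 2,000 cells/well; 5 h preincubation 37 C/5% CO2; compound (DMSO) 16 h 37 C; B/G FRET substrate 2 h RT; fluorescence intensity.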

Test [16] is described as follows: qHTS assay for small molecule agonists of the antioxidant response element (ARE) signaling pathway - cell viability counter screen (AID 743203; calls by dose curve; note: nearly all actives have a fitted effect of over 55% in size). Summed up: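 Luminescence read-out (CellTiter-Glo, 30 min at room temperature) measured cell viability in the same wells as the ARE beta-lactamase reporter. HepG2 ARE-bla cells were treated with compounds for 16 hrs at 37C/5% CO2.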

Test [17] in a line: qHTS assay for small molecule activators of the heat shock response signaling pathway - cell viability counter screen (AID 743209). Note: nearly all actives have a fitted effect of over 50% in size. A digest of the protocol: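 HSE-bla HeLa; 1500 cells/well; overnight 37 C, 5% CO2; compound 5 h 37 C; LiveBLAzer B/G substrate 2.5 h RT; CellTiter-Glo 30 min RT; luminescence.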
Test [18] concerns the target Peroxisome proliferator-activated receptor gamma (Homo sapiens) (UniProt P37231). The test is described as follows: qHTS assay to identify small molecule antagonists of the peroxisome proliferator-activated receptor gamma (PPARg) signaling pathway (AID 743191; calls by dose curve; note: series mostly up to about 63 µM; nearly all actives have a fitted effect of over 30% in size). A digest of the protocol: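 GeneBLAzer PPARg UAS-bla HEK293H cells, 5 h post-plating, exposed to compounds 17 h at 37C. LiveBLAzer B/G FRET substrate added for 1 h at room temperature; beta-lactamase reporter read by fluorescence intensity.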

A short description of test [19]: qHTS assay for small molecule activators of the heat shock response signaling pathway (AID 743210; active = well fitted activation curve with a large enough effect in the signal ratio in the repeat runs, with a control signal flat, not every such curve was filed as active; the % refers to the signal ratio; note: series mostly up to about 63 µM). Summed up: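 Beta-lactamase reporter read-out: FRET substrate fluorescence after 2.5 h at RT, following 5 h compound treatment at 37 C of HeLa cells carrying HSE-driven bla reporter; quantitative HTS format.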

Chain of Aromatase (Homo sapiens) (P11511 whole entry, looked up): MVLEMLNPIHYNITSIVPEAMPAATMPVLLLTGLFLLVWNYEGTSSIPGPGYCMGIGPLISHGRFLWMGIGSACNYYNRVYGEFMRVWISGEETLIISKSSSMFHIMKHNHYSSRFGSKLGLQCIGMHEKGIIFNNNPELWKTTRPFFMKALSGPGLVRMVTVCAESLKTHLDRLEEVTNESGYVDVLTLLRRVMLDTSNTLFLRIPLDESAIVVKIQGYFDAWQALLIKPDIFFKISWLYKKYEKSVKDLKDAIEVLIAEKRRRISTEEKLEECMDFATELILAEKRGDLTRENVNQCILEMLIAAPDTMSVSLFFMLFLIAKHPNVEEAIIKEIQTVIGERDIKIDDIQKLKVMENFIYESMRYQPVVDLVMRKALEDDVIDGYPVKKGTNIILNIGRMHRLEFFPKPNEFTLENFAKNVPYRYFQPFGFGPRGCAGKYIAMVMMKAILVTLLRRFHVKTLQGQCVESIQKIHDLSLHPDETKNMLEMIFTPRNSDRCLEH
Chain of Aryl hydrocarbon receptor (Homo sapiens) (P35869 whole entry, looked up): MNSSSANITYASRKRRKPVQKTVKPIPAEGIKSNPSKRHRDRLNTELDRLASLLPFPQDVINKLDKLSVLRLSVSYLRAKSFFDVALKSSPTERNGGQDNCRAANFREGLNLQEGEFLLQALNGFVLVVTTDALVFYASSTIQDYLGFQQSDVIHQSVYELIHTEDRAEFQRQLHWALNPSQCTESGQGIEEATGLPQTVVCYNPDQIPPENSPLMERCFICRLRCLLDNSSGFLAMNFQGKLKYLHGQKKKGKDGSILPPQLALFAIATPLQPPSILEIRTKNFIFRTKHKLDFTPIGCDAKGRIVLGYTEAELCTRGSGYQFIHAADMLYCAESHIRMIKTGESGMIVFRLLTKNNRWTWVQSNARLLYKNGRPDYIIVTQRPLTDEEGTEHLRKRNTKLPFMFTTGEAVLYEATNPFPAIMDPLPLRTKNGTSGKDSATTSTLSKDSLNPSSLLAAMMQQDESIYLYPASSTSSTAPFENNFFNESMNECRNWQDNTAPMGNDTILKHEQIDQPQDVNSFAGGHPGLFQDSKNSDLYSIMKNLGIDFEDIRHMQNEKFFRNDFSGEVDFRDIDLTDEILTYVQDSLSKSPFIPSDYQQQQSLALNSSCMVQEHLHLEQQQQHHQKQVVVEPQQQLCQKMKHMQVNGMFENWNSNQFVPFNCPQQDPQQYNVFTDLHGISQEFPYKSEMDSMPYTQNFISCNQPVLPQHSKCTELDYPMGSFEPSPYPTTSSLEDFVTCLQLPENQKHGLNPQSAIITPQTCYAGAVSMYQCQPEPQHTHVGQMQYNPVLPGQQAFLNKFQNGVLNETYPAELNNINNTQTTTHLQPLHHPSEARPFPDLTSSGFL
Chain of Peroxisome proliferator-activated receptor gamma (Homo sapiens) (P37231 whole entry, looked up): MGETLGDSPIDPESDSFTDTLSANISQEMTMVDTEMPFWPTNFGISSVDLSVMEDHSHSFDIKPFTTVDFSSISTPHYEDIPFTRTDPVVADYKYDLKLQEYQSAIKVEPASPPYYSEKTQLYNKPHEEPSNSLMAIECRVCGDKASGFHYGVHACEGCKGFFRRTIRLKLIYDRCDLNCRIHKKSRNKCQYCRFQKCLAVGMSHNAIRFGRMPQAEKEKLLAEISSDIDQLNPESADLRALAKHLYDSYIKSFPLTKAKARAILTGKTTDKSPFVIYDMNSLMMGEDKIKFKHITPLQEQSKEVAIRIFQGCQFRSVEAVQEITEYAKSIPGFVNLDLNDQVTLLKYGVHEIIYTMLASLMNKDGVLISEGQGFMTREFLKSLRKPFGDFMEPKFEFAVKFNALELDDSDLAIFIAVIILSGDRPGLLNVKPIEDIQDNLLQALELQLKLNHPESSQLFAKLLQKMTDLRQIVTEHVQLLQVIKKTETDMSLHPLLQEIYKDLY
Chain of Estrogen receptor (Homo sapiens) (P03372 whole entry, looked up): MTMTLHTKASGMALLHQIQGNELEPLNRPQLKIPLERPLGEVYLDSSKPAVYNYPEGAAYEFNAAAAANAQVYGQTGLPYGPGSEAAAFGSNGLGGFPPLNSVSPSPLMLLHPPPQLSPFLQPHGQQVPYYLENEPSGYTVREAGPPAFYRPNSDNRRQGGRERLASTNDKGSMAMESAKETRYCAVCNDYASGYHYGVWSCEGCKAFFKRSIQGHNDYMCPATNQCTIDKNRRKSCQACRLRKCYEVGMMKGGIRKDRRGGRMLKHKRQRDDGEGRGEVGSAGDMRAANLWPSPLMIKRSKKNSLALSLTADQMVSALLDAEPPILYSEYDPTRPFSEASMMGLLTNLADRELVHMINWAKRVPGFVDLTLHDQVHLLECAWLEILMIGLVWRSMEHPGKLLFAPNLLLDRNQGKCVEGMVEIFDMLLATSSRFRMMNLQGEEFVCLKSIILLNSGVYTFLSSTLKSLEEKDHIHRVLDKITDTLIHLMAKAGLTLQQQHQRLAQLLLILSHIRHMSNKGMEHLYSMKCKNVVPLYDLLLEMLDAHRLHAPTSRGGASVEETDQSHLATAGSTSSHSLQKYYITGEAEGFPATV

As to `O=C1CCCCO1`, the Potency result in [1], in test [2], in test [6], in test [7], in test [9] and in test [10] was “inactive” each time. Further, the Potency result in [11], in [12], in [13], in test [15] and in test [17] was “inactive” throughout. For the same compound, the compound was classed as inactive (in [3]; in [4]; in [5]; in [8]; with Aromatase (Homo sapiens); in test [14]). Besides, in [16], the call was inactive.

Take `CCC(C)OC(C)CC` (stereo not drawn): the Potency result in test [1], in test [2], in test [6], in test [7], in test [9] and in [10] was “inactive” throughout. For the same compound, the Potency result in [11], in [12], in test [13] and in test [17] was “inactive” in each case. For the same compound, the compound was classed as inactive (in test [3]; in [4]; in test [5]; in test [8]; with Aromatase (Homo sapiens); in test [18]). Besides, the outcome in [14], in [16] and in [19] was inactive.

On to `CCCCCCCCCCCCCCCCCCOCCO`, for which the Potency result in [1], in test [2], in [6], in test [7], in [9] and in test [10] was “inactive” each time. For the same compound, the Potency entry in test [11], in [12], in [13], in test [15] and in test [17] was “inactive” throughout. Moreover, the outcome (in test [3]; in [4]; in test [5]; in [8]; with Aromatase (Homo sapiens); in [18]) was inactive. Besides, the call in test [14] and in [16] was inactive.

As for `CCCSSCCC`, the Potency result in test [1], in test [2], in test [6], in test [7], in test [9] and in test [10] was “inactive” each time. Further, the Potency result in test [11], in test [12], in [13], in [15] and in test [17] was “inactive” throughout. For the same compound, the compound was classed as inactive (in [3]; in test [4]; in test [5]; in test [8]; with Aromatase (Homo sapiens); in [18]). For the same compound, the call in test [14] and in test [16] was inactive.

As for `COC(=O)CCCCC(=O)O`, the Potency result in test [1], in test [2], in test [6], in [7], in test [9] and in test [10] was “inactive” each time. Moreover, the Potency entry in test [11], in [12], in [13], in test [15] and in test [17] was “inactive” each time. The compound was classed as inactive (in test [3]; in test [4]; in test [5]; in [8]; with Aromatase (Homo sapiens); in test [18]). Moreover, the result in [14] and in test [16] was inactive.

Consider `CC/C(C)=N\O[Si](C)(O/N=C(\C)CC)O/N=C(\C)CC`, for which the Potency result in [1], in [2], in test [6], in test [7], in test [9] and in [10] was “inactive” in each case. The Potency entry in test [12], in test [13], in test [15] and in test [17] was “inactive” each time. Besides, the compound was called inactive (in test [3]; in test [4]; in test [5]; in [8]; in the test with Aromatase (Homo sapiens); in test [18]). Moreover, the result in test [14], in test [16] and in [19] was inactive. The Potency in [11] was 24.7 µM (active).

For `CCC(C)C(=O)OCCc1ccccc1` (stereo not drawn), the Potency entry in [1], in test [2], in test [6], in test [7], in [9] and in test [10] was “inactive” each time. Besides, the Potency entry in test [11], in test [12], in test [13], in test [15] and in test [17] was “inactive” each time. Besides, the compound was classed as inactive (in test [3]; in test [4]; in test [5]; in test [8]; with Aromatase (Homo sapiens); in test [18]). Besides, the compound was classed as inactive in [14], in test [16] and in test [19].

Consider `CCCCCCCCCOC(=O)c1ccccc1C(=O)OCCCCCCCCC`, for which the Potency entry in test [1], in test [2], in [6], in [7], in test [9] and in test [10] was “inactive” throughout. For the same compound, the Potency result in [11], in [12], in [13], in [15] and in [17] was “inactive” throughout. The result (in test [3]; in [4]; in test [5]; in test [8]; in the test with Aromatase (Homo sapiens); in test [14]) was inactive. Moreover, the outcome in [16] and in test [19] was inactive.
